Here are results for 109 compounds from ChEMBL document CHEMBL4513216, “Probing the Open Global Health Chemical Diversity Library for Multistage-Active Starting Points for Next-Generation Antimalarials” (ACS Infect Dis, 2020).

The whole screen tested about 69,000 compounds, of which about 8,600 (12%) showed an effect of 50% or more. Only a selection was taken, and strong results are over-represented in it overall.

This assay concerns Plasmodium berghei. Briefly: Screen against P. berghei liver stage (PbLuc), transformed with Luciferase, at 10uM. Format: functional, HepG2. The conditions noted are these: tested at 10 uM.
Regarding `COc1ccc(Cl)cc1C(=O)N1C[C@H](C(C)C)[C@@H](N)C1`, the INHIBITION was determined as -0.55%.
Under `CS(=O)(=O)NC1CCN(c2cccc(F)c2C#N)CC1` stands -12.1%.
Under `NC(=O)c1cc2c(nc1CCOCc1ccccc1)CCC2` stands 20.3%; under `Cn1cc(CN(CC2(O)CCNC2)C2CCCCC2)cn1` (centres undefined), 38.5%.
Under `c1cc(CN2CCCC3(CCN(CC4CCCO4)CC3)C2)n[nH]1` (centres undefined) stands 47.5%; under `Cc1noc([C@H]2C[C@@H]3CCN(CC4CCOCC4)C[C@H]3O2)n1`, 27.7%; under `COC(=O)c1ccc(CN(C(C)C)C(C)C)o1`, 42.1%.
For the compound `Cn1ncc2c(N3CCS(=O)(=O)CC3)nc(-c3cccnc3)nc21`, the INHIBITION is reported as 35%.
Under `Cc1nc(C)n(CC2CN(Cc3nc4ccccc4n3C)CCO2)n1` (centres undefined) stands 22.3%; under `CC(C)c1cc(NC2CCCN(C(=O)c3cccs3)C2)ncn1` (centres undefined), 80%.
As to `Cc1cc(C)n(CC2CN(Cc3noc(C4CC4)n3)CCO2)n1` (centres undefined), the INHIBITION worked out at -37.7%.
The value for `CN(C)C(=O)c1ccc(-c2cscn2)cc1` was 14.6%.
`CN(C)C(=O)Cc1nc(CN2CCCC2Cn2cccn2)cs1` (centres undefined): the INHIBITION is 47.9%.
Under `Cc1cccc(NC2CCN(C(=O)Nc3cccc4[nH]ccc34)CC2)n1` stands 76.1%; under `O=C(Cc1cccc(F)c1)N1C[C@H]2CN(Cc3cccnc3)C[C@H]2C1`, 0.112%; under `O=C(c1ccco1)N1C[C@@H]2[C@@H](C1)OCC(=O)N2Cc1cccnc1`, 35.8%.
The value for `CN(C)C(CNc1c(NCc2ccco2)c(=O)c1=O)c1ccccc1` (centres undefined) was 4.48%; that for `CN(C)C(=O)[C@@H]1CCO[C@@H]2CCN(Cc3ccc4c(c3)OCO4)C[C@@H]21` was 10.8%; that for `c1cnc(-c2nc(CN3CCN(CC4CC4)CC3)cs2)nc1` was 77.85%.
The value for `O=S(=O)(NC1=NCN(CCc2ccccc2)CN1)c1ccc(F)cc1` was -4.52%; that for `CO[C@H]1CCN(C(=O)c2ccsc2)[C@@H]2CN(CC3CC3)C[C@H]12` was 0.112%.
Turning to `CCC(C)C(=O)NCCCn1nc(C)cc1C` (centres undefined), the INHIBITION turned out to be -2.48%.
The value for `CCc1nccn1-c1cccc(C2CCCN(C3CCCCC3)C2)n1` (centres undefined) was 24.8%; that for `CN(C)c1ccc(C(=O)N2CCC(c3n[nH]c(C4CC4)n3)CC2)cc1` was 2.97%.
For `Cc1cnn(CCC(=O)N2CCCC(c3cc(C)[nH]n3)C2)c1` (centres undefined), the INHIBITION amounted to 45.7%.
For `CC[C@@H]1N(Cc2ccncc2)CCC[C@]12CCC(=O)N2C`, the INHIBITION is 18.6%.
Under `Cc1cc(-c2cccc(-c3ccn(CCCO)n3)c2)nc(N(C)C)n1` stands -22.8%.
Under `CCC(NC1CCN(C(=O)c2ccccc2)CC1)c1cccs1` (centres undefined) stands 7.22%; under `O=C(CN1CCCC(c2ccn[nH]2)C1)Nc1nc2c(s1)CCC2` (centres undefined), 83.2%; under `Cc1nn(C)c(C)c1C1CCCN1C(=O)c1ccc2c(c1)OCCO2` (centres undefined), -45.9%.
Under `COc1c(CNC2CCCOc3ccccc32)c(C(C)C)nn1C` (centres undefined) stands 15.3%; under `CSc1ccc(C(=O)C2CCCN(C(=O)CCn3cncn3)C2)cc1` (centres undefined), 22.2%; under `CN1Cc2[nH]nc(COCC3CC3)c2C1`, -44.9%.
Take `Cc1ccc(C(CNC(=O)Cc2nc3ncccn3n2)N(C)C)cc1` (centres undefined): the INHIBITION stood at 56.8%.
The value for `CNC(=O)C1CCN(Cc2nc(-c3ccc(SC)cc3)oc2C)C1` (centres undefined) was -2.5%.
Under `Cc1ccccc1CNC(=O)CN1CCCC(Cc2nccn2C)C1` (centres undefined) stands -50.8%.
`Cn1nnc2c1CCN(Cc1ccccn1)C2COCc1ccccc1` (centres undefined): the INHIBITION is listed as 21.3%.
Under `CCc1nnc2n1CCN(C(=O)c1ccc3c(c1)[nH]c(=O)n3C)C2` stands 8.38%.
The value for `COc1ccc(OC)c(CCNC(=O)CCC2CCCO2)c1` (centres undefined) was 38.3%.
The value for `CCOCC1CN(Cc2ccncc2)Cc2nn(C)cc21` (centres undefined) was 29.9%; that for `Cn1cc(CN2CCc3nc(-c4ccccn4)nc(O)c3C2)cn1` was 52.3%.
`COc1ccnc(N2CCN(CC(O)CN3CCOCC3)CC2)n1` (centres undefined): the INHIBITION came to 4.52%.
The value for `Cc1nc(-c2ccccc2)cc(C2CCNCC2)n1` was -25.3%; that for `CCN(CC)C(=O)C1CCC2(CCNCC2)O1` (centres undefined) was 57.9%.
Under `CCCS(=O)(=O)N1CCN(c2cc(-n3cccc3)nc(C)n2)CC1` stands 34.5%.
As for `O=C([C@H]1CCCO1)N1CC[C@@H](O)[C@@H]1Cc1ccccc1`, the INHIBITION was found to be 21.1%.
Under `CSCCC(=O)N1C[C@H](Nc2ccnc(C)n2)[C@@H](C(C)C)C1` stands -15.5%; under `Cn1cc(CC2CC(=O)N(Cc3ccccc3OC(F)F)C2=O)cn1` (centres undefined), 33.1%.
The value for `N#Cc1cccc(CN2CC[C@@H]3[C@@H]2CC(=O)N3CCN2CCCC2)c1` was 21.8%; that for `CC(C)CCNC(=O)c1c(-n2cnnn2)sc2c1CCCC2` was 23.4%; that for `c1cnc(-c2nc(CN3CCCN(Cc4cccs4)CC3)cs2)nc1` was 39.75%.
Under `COc1ccccc1N1CCC(CNCc2cccc(O)c2)C1` (centres undefined) stands 37.5%; under `CCOc1ccc(Br)cc1C1CCCCN1` (centres undefined), 18.4%; under `C/C(Cl)=C/CNC(=O)C1CCC2(CC1)CN(C)C(=O)c1ccccc1O2` (centres undefined), 7.96%.
`COCCN1C2(CCN(Cc3nccs3)C2)c2ccccc2S1(=O)=O` (centres undefined): the INHIBITION stood at 14.8%.
Under `CCn1c(CC2CCNCC2)nn(Cc2ccc(C(=O)NC)o2)c1=O` stands 44.8%; under `CS(=O)(=O)NCCC(=O)NCc1cccnc1-n1cnc2ccccc21`, 41.2%; under `Cc1nccn1CCCN1CCCC(c2nccn2CC2CCC2)C1` (centres undefined), 41.8%.
Consider `Cc1noc(C)c1C(=O)N1CCC(c2cc3cnccc3[nH]2)CC1`, for which the INHIBITION came to 13.335%.
For `COCCn1nc(C(=O)N(C)Cc2cnn(C)c2)ccc1=O`, the INHIBITION is recorded as 36.3%.
The value for `O=C(CNc1ccc(OC2CCOC2)cc1)NCc1cccs1` (centres undefined) was 59.8%; that for `Cc1ccc(C(=O)NS(C)(=O)=O)cc1S(C)(=O)=O` was 1.79%.
The value for `O=C(NCCn1cccc1)C1CCC(=O)N(C2CCCC2)C1` (centres undefined) was 41.2%; that for `Cc1ncnc(NC(CC(C)(C)C)c2cccnc2)c1C` (centres undefined) was 40.3%; that for `COCc1noc(CCC(=O)c2ccc3c(c2)OCCO3)n1` was -41.4%.
`O=C(O)C1(Cc2ccc(Cl)cc2)CCN(c2ncccc2F)CC1`: the INHIBITION stood at 52%.
Turning to `Cn1nc(COc2cncnc2)c2c1CCN(Cc1ccco1)C2`, the INHIBITION amounted to 63.5%.
The value for `c1csc(CN2CCCn3nnc(COCC4CC4)c3C2)n1` was 15.8%; that for `N#Cc1ccc(NC2CCN(CC(F)F)CC2)c(F)c1` was 8.53%.
Under `Cc1cccc(N2CC[C@@H]3CN(C(=O)c4ccco4)CCO[C@@H]3C2)n1` stands 49.5%.
Under `CC(=O)N1CCCN(C(=O)NCc2ccc(Cl)s2)CC1` stands 25.6%; under `CC(C)c1nc(CN2CCN(C(=O)CC3CCCCC3)CC2)no1`, -3.21%; under `O=S(=O)(c1cccnc1)N1C[C@H]2CCC[C@@]2(COc2ccccn2)C1`, 38.5%.
Take `CC(C)[C@H](NS(C)(=O)=O)C(=O)NCc1cc(-c2ccco2)nn1C`: the INHIBITION worked out at 54.5%.
The value for `CCS(=O)(=O)CCNC(=O)NC(C)c1ccc(C)s1` (centres undefined) was 17%.
Under `CC(C)(C)CC(=O)N1CCCC2(CC(C(=O)Nc3ccccc3)=NO2)C1` (centres undefined) stands -32%.
Under `O=C(O)CCc1cccc(C2CCCN2Cc2cccc(Cl)c2)n1` (centres undefined) stands 19.6%; under `CC(C)Nc1nc(C(=O)Nc2ccccn2)cs1`, -42.1%.
On to `CN(Cc1ccco1)[C@@H]1CN(Cc2ccncc2)C[C@@H]2CCCO[C@@H]21`, for which the INHIBITION is 23.5%.
The value for `CN(CC(O)C(F)(F)F)C(=O)Nc1cccc(Cn2cccn2)c1` (centres undefined) was 13.8%.
The value for `CCN1C(=O)CCC12CCCN(Cc1nccs1)C2` (centres undefined) was 46.2%; that for `O=C(c1ccc(Cn2ccccc2=O)o1)N1CCSCC1` was 20.45%; that for `CCOCC1CN(CC2CC2)Cc2nn(C)cc21` (centres undefined) was 52%.
The value for `COc1ccccc1OC1(C(=O)O)CCN(c2ncccc2F)CC1` was 30.8%; that for `COCCCNC(=O)c1c(C)noc1C(C)C` was -33.7%.
Consider `Nc1ccnc(N2CCC(c3nccn3CC3CC3)CC2)n1`, for which the INHIBITION turned out to be -16.3%.
The value for `Cc1noc(C)c1CNC(=O)N1CCCC(C)CC1` (centres undefined) was -30.6%; that for `c1csc(-c2noc(CCCN3CCCC3Cn3cccn3)n2)c1` (centres undefined) was 39.8%; that for `COc1cc(C2Nc3cc(Cl)ccc3C3=NCCN32)ccc1O` (centres undefined) was -43%.
Under `O=c1[nH][nH]cc1-c1ccnc(NCCc2cccnc2)n1` stands 59%.
Take `Cc1c[nH]c(C2CN(Cc3ccccc3C(=O)O)CCO2)n1` (centres undefined): the INHIBITION is reported as 26.7%.
For the compound `COc1cc(OCC(=O)NCCc2ccccc2)cc(OC)c1OC`, the INHIBITION worked out at -13.2%.
Under `O=C(NCc1cnn2cccnc12)c1cccc(CC2CCNCC2)c1` stands 77.7%.
The value for `Cc1ncsc1CCN(C)Cc1ccc(Br)o1` was 47.1%; that for `O=C(CN1CCC(c2nnc(C(F)(F)F)o2)CC1)Nc1cccnc1` was -17.8%.
`Cc1cc(C)n(C2CCCN(C(=O)c3cc(C4CC4)on3)C2)n1` (centres undefined): the INHIBITION came to 14.4%.
For `Cn1cc(CNC2CCc3c(ccc(=O)n3Cc3cccnc3)C2)cn1` (centres undefined), the INHIBITION was found to be 55.7%.
For `Cc1n[nH]c2c1C(c1ccsc1)SCC(=O)N2` (centres undefined), the INHIBITION came out at 19.7%.
Regarding `Cc1csc(N2CCN(C3CCc4ccccc4C3)CC2)n1` (centres undefined), the INHIBITION amounted to 53%.
For `CCn1ccnc1CN(C)c1cc(N(C)C)ncn1`, the INHIBITION is 57.3%.
Turning to `COCCCC(=O)NCc1cccc(NC(N)=O)c1`, the INHIBITION is 15.8%.
The value for `CCCOc1ccc(CNC2CCCc3c2cnn3CC)cc1OC` (centres undefined) was 52%; that for `COc1ccccc1CNC(=O)N1CCCC(CO)C1` (centres undefined) was -10.7%.
For the compound `COc1ccc(C2=CCN(C(=O)CN(C)S(C)(=O)=O)CC2)cc1`, the INHIBITION was -11.4%.
Under `O=C(c1cc(-n2cccn2)ccc1Cl)N1CCCC(N2CCCC2)C1` (centres undefined) stands 14.6%; under `CC1=CCN(S(=O)(=O)c2cccc(C(=O)N3CCOCC3)c2)CC1`, 37.1%.
For the compound `CCN1c2ccc(-c3cncn3CC(=O)NC(C)(C)C)cc2CC1C` (centres undefined), the INHIBITION is on record as 59.3%.
Under `COc1cc(N2C[C@@H]3COC[C@]3(COCc3cccc(C)n3)C2)ncn1` stands 63.7%.
Under `COc1cc(-c2cc(OC)c(OC)c(OC)c2)ncn1` stands -7.79%.
